# Results published in the supplement of paper PMC4022240.
# ± gives the standard deviation.
# T1: HaloTag-ATRX ADD domain (163-292)
# T1 chain: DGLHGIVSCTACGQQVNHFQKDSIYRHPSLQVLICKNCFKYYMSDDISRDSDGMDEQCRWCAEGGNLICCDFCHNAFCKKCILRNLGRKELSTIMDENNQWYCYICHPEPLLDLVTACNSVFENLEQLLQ
# Experiments:
# Assay in all cases: peptide microarray binding signal (635 nm), min-max normalized on array (fraction of array maximum); higher = stronger binding
# Conditions in all cases: peptide region: H3 20-32
# [1] = biological target: T1, HaloTag-ATRX ADD domain (163-292)
# Procedure, shortened: (§1)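 An Axon GenePix 4000B scanned the arrays at 635 nm for signal and at 532 nm to catch misprints. Those arrays held histone 13-mer peptide–cellulose conjugates printed in triplicate on nitrocellulose with a Cy3 tracer, blocked overnight at 4°C and probed for 1 h at 4°C with biotin-labelled HaloTag reader fusions (10 nM to 1 μM) plus streptavidin-Alexa Fluor 647 or with rabbit histone antibodies (1:10,000 to 1:2,000) plus anti-rabbit Alexa 647. Each binding signal is a triplicate-spot mean intensity, scaled min-max within its library.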
# [2] = biological target: HaloTag-ING2 PHD (mouse Ing2 200-280)
# Procedure, shortened: as §1
# [3] = biological target: anti-H3K4me3 antibody ab8580
# Procedure, shortened: as §1
# [4] = biological target: anti-H3K9me3 antibody ab8898
# Procedure, shortened: as §1
# [5] = peptide modifications: H3R26me1 H3K27me1, binder concentration: 1:2,000 dilution
# [6] = peptide modifications: H3R26me1 H3K27me1, binder concentration: 1:10,000 dilution
# [7] = peptide modifications: H3R26me2a H3K27ac, binder concentration: 1:2,000 dilution
# [8] = peptide modifications: H3R26me2a H3K27ac, binder concentration: 1:10,000 dilution
# [9] = peptide modifications: H3R26me2s H3K27me1, binder concentration: 1:2,000 dilution
# [10] = peptide modifications: H3R26me2s H3K27me1, binder concentration: 1:10,000 dilution
# [11] = peptide modifications: H3T22ph H3K23ac, binder concentration: 1:2,000 dilution
# [12] = peptide modifications: H3T22ph H3K23ac, binder concentration: 1:10,000 dilution
# [13] = peptide modifications: H3R26me1, binder concentration: 1:2,000 dilution
# [14] = peptide modifications: H3R26me1, binder concentration: 1:10,000 dilution
# [15] = peptide modifications: H3R26me1 H3K27me2, binder concentration: 1:2,000 dilution
# [16] = peptide modifications: H3R26me1 H3K27me2, binder concentration: 1:10,000 dilution
# [17] = peptide modifications: H3R26me2s H3K27me2, binder concentration: 1:2,000 dilution
# [18] = peptide modifications: H3R26me2s H3K27me2, binder concentration: 1:10,000 dilution
# [19] = peptide modifications: H3R26me2s H3K27ac, binder concentration: 1:2,000 dilution
# [20] = peptide modifications: H3R26me2s H3K27ac, binder concentration: 1:10,000 dilution
# [21] = peptide modifications: H3R26me1 H3K27ac, binder concentration: 1:2,000 dilution
# [22] = peptide modifications: H3R26me1 H3K27ac, binder concentration: 1:10,000 dilution
# [23] = peptide modifications: H3R26cit H3K27me2, binder concentration: 1:2,000 dilution
# [24] = peptide modifications: H3R26cit H3K27me2, binder concentration: 1:10,000 dilution
binder,measurement,setting,value
LATKAARKSAPAT [H3 20-32 L A T K A A Rme Kme S A P A T],peptide microarray binding signal,"[1]; peptide modifications: H3R26me1 H3K27me1, binder concentration: 50 nM",0.00489 ± 4.8e-05
same,peptide microarray binding signal,"[1]; peptide modifications: H3R26me1 H3K27me1, binder concentration: 500 nM",0.00657 ± 0.0021
same,peptide microarray binding signal,"[2]; peptide modifications: H3R26me1 H3K27me1, binder concentration: 10 nM",0.00794
same,peptide microarray binding signal,"[2]; peptide modifications: H3R26me1 H3K27me1, binder concentration: 100 nM",0.0109 ± 0.00039
same,peptide microarray binding signal,[3]; [5],0.00355 ± 0.00035
same,peptide microarray binding signal,[3]; [6],0.00474 ± 0.00018
same,peptide microarray binding signal,[4]; [5],0.0024 ± 8.4e-05
same,peptide microarray binding signal,[4]; [6],0.001557 ± 1.5e-05
LATKAARKSAPAT [H3 20-32 L A T K A A Rme2a Kac S A P A T],peptide microarray binding signal,"[1]; peptide modifications: H3R26me2a H3K27ac, binder concentration: 50 nM",0.00467 ± 0.00027
same,peptide microarray binding signal,"[1]; peptide modifications: H3R26me2a H3K27ac, binder concentration: 500 nM",0.0126 ± 0.0011
same,peptide microarray binding signal,"[2]; peptide modifications: H3R26me2a H3K27ac, binder concentration: 10 nM",0.0197 ± 0.0013
same,peptide microarray binding signal,"[2]; peptide modifications: H3R26me2a H3K27ac, binder concentration: 100 nM",0.0246 ± 0.0016
same,peptide microarray binding signal,[3]; [7],0.00936 ± 0.0018
same,peptide microarray binding signal,[3]; [8],0.0107 ± 0.00049
same,peptide microarray binding signal,[4]; [7],0.00763 ± 0.0006
same,peptide microarray binding signal,[4]; [8],0.00565 ± 0.00056
LATKAARKSAPAT [H3 20-32 L A T K A A Rme2s Kme S A P A T],peptide microarray binding signal,"[1]; peptide modifications: H3R26me2s H3K27me1, binder concentration: 50 nM",0.00511 ± 6.7e-05
same,peptide microarray binding signal,"[1]; peptide modifications: H3R26me2s H3K27me1, binder concentration: 500 nM",0.00771 ± 0.00038
same,peptide microarray binding signal,"[2]; peptide modifications: H3R26me2s H3K27me1, binder concentration: 10 nM",0.0191 ± 0.00015
same,peptide microarray binding signal,"[2]; peptide modifications: H3R26me2s H3K27me1, binder concentration: 100 nM",0.02409 ± 0.00015
same,peptide microarray binding signal,[3]; [9],0.00608 ± 0.0005
same,peptide microarray binding signal,[3]; [10],0.00845 ± 0.00053
same,peptide microarray binding signal,[4]; [9],0.00384 ± 0.00014
same,peptide microarray binding signal,[4]; [10],0.00283 ± 4.9e-05
LATKAARKSAPAT [H3 20-32 L A Tph Kac A A R K S A P A T],peptide microarray binding signal,"[1]; peptide modifications: H3T22ph H3K23ac, binder concentration: 50 nM",0.00602 ± 0.00043
same,peptide microarray binding signal,"[1]; peptide modifications: H3T22ph H3K23ac, binder concentration: 500 nM",0.0111 ± 0.0014
same,peptide microarray binding signal,"[2]; peptide modifications: H3T22ph H3K23ac, binder concentration: 10 nM",0.0199 ± 0.0011
same,peptide microarray binding signal,"[2]; peptide modifications: H3T22ph H3K23ac, binder concentration: 100 nM",0.0259 ± 0.00072
same,peptide microarray binding signal,[3]; [11],0.00476 ± 0.00081
same,peptide microarray binding signal,[3]; [12],0.00616 ± 0.00082
same,peptide microarray binding signal,[4]; [11],0.00257 ± 0.00028
same,peptide microarray binding signal,[4]; [12],0.00202
LATKAARKSAPAT [H3 20-32 L A T K A A Rme K S A P A T],peptide microarray binding signal,"[1]; peptide modifications: H3R26me1, binder concentration: 50 nM",0.00408 ± 8.9e-05
same,peptide microarray binding signal,"[1]; peptide modifications: H3R26me1, binder concentration: 500 nM",0.006381 ± 3.8e-05
same,peptide microarray binding signal,"[2]; peptide modifications: H3R26me1, binder concentration: 10 nM",0.00824 ± 0.00019
same,peptide microarray binding signal,"[2]; peptide modifications: H3R26me1, binder concentration: 100 nM",0.0116 ± 0.00028
same,peptide microarray binding signal,[3]; [13],0.00342 ± 0.0002
same,peptide microarray binding signal,[3]; [14],0.00325 ± 0.00018
same,peptide microarray binding signal,[4]; [13],0.00187 ± 4.7e-05
same,peptide microarray binding signal,[4]; [14],0.00161 ± 3.1e-05
LATKAARKSAPAT [H3 20-32 L A T K A A Rme Kme2 S A P A T],peptide microarray binding signal,"[1]; peptide modifications: H3R26me1 H3K27me2, binder concentration: 50 nM",0.00392 ± 0.00013
same,peptide microarray binding signal,"[1]; peptide modifications: H3R26me1 H3K27me2, binder concentration: 500 nM",0.002619 ± 2.1e-05
same,peptide microarray binding signal,"[2]; peptide modifications: H3R26me1 H3K27me2, binder concentration: 10 nM",0.00483 ± 0.00013
same,peptide microarray binding signal,"[2]; peptide modifications: H3R26me1 H3K27me2, binder concentration: 100 nM",0.00517 ± 7.1e-05
same,peptide microarray binding signal,[3]; [15],0.00176
same,peptide microarray binding signal,[3]; [16],0.00194
same,peptide microarray binding signal,[4]; [15],0.00106 ± 2.2e-05
same,peptide microarray binding signal,[4]; [16],0.001211 ± 1.2e-05
LATKAARKSAPAT [H3 20-32 L A T K A A Rme2s Kme2 S A P A T],peptide microarray binding signal,"[1]; peptide modifications: H3R26me2s H3K27me2, binder concentration: 50 nM",0.00351 ± 3.8e-05
same,peptide microarray binding signal,"[1]; peptide modifications: H3R26me2s H3K27me2, binder concentration: 500 nM",0.00129 ± 2.1e-05
same,peptide microarray binding signal,"[2]; peptide modifications: H3R26me2s H3K27me2, binder concentration: 10 nM",0.003342 ± 1.8e-05
same,peptide microarray binding signal,"[2]; peptide modifications: H3R26me2s H3K27me2, binder concentration: 100 nM",0.00312 ± 7.5e-05
same,peptide microarray binding signal,[3]; [17],0.00128 ± 2e-05
same,peptide microarray binding signal,[3]; [18],0.00114 ± 2.3e-05
same,peptide microarray binding signal,[4]; [17],0.000725 ± 1.1e-05
same,peptide microarray binding signal,[4]; [18],0.000865 ± 9e-06
LATKAARKSAPAT [H3 20-32 L A T K A A Rme2s Kac S A P A T],peptide microarray binding signal,"[1]; peptide modifications: H3R26me2s H3K27ac, binder concentration: 50 nM",0.00495 ± 0.00035
same,peptide microarray binding signal,"[1]; peptide modifications: H3R26me2s H3K27ac, binder concentration: 500 nM",0.00714 ± 0.00025
same,peptide microarray binding signal,"[2]; peptide modifications: H3R26me2s H3K27ac, binder concentration: 10 nM",0.0155 ± 0.00088
same,peptide microarray binding signal,"[2]; peptide modifications: H3R26me2s H3K27ac, binder concentration: 100 nM",0.0127 ± 0.00058
same,peptide microarray binding signal,[3]; [19],0.00574 ± 0.0007
same,peptide microarray binding signal,[3]; [20],0.00491 ± 7.1e-05
same,peptide microarray binding signal,[4]; [19],0.0064 ± 0.0001
same,peptide microarray binding signal,[4]; [20],0.00715 ± 0.0006
LATKAARKSAPAT [H3 20-32 L A T K A A Rme Kac S A P A T],peptide microarray binding signal,"[1]; peptide modifications: H3R26me1 H3K27ac, binder concentration: 50 nM",0.00429 ± 0.00036
same,peptide microarray binding signal,"[1]; peptide modifications: H3R26me1 H3K27ac, binder concentration: 500 nM",0.0144 ± 0.0011
same,peptide microarray binding signal,"[2]; peptide modifications: H3R26me1 H3K27ac, binder concentration: 10 nM",0.0271 ± 0.0026
same,peptide microarray binding signal,"[2]; peptide modifications: H3R26me1 H3K27ac, binder concentration: 100 nM",0.0327 ± 0.0033
same,peptide microarray binding signal,[3]; [21],0.00627 ± 0.0032
same,peptide microarray binding signal,[3]; [22],0.00987 ± 0.00026
same,peptide microarray binding signal,[4]; [21],0.0058 ± 0.00049
same,peptide microarray binding signal,[4]; [22],0.00306 ± 0.00012
LATKAARKSAPAT [H3 20-32 L A T K A A Rcit Kme2 S A P A T],peptide microarray binding signal,"[1]; peptide modifications: H3R26cit H3K27me2, binder concentration: 50 nM",0.00414 ± 5.8e-05
same,peptide microarray binding signal,"[1]; peptide modifications: H3R26cit H3K27me2, binder concentration: 500 nM",0.00333 ± 0.00011
same,peptide microarray binding signal,"[2]; peptide modifications: H3R26cit H3K27me2, binder concentration: 10 nM",0.00692 ± 0.00014
same,peptide microarray binding signal,"[2]; peptide modifications: H3R26cit H3K27me2, binder concentration: 100 nM",0.00843 ± 0.00034
same,peptide microarray binding signal,[3]; [23],0.00262 ± 0.00016
same,peptide microarray binding signal,[3]; [24],0.00314 ± 4.6e-05
same,peptide microarray binding signal,[4]; [23],0.00196 ± 6.8e-05
same,peptide microarray binding signal,[4]; [24],0.00167 ± 4.8e-05
